Hits are enriched below; roughly 16% of the tested compounds scored in any of these assays.
miR-21 act: qHTS Assay for Modulators of miRNAs and/orActivators of miR-21; HeLa miR-21 FLuc reporter, luciferase, 48 h; 340,000 tested, under 10 active; AID 2288, 2010; Potency, µM (top dose mostly 38.3 µM), without a hit: top-dose activity change, positive = activation, usual class: activators;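 also: % of control where 0% means no effect; miR-21 action dims this reporter so a rising signal means less miR-21 action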
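Luminescence from a firefly luciferase reporter carrying a miR-21 binding site downstream, stably expressed under a CMV promoter in HeLa cells that make miR-21 endogenously, reports miRNA modulation after 48 h compound exposure up to approximately 40uM final.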
DT40 TDP1 CPT: qHTS for Inhibitors of human tyrosyl-DNA phosphodiesterase 1 (TDP1): qHTS in cells in presence of CPT | chicken DT40 Tdp1-/-;hTDP1 cells + 20 nM CPT, ATP luminescence, 48 h | Potency, µM (highest dose often 46.2 µM), for the others: at the top dose activity change, negative = growth inhibition, actives largely listed as inhibitors | 12% of 420,000 active | AID 686979, 2013; also: potency is read from the fitted curve at half-maximal effect; % is scaled to controls: 0 for no effect and ±100 for the full control effect; nearly all actives have a fitted effect of over 55% in size
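Cell growth measured by CellTiter-Glo luminescence after a minimum 48 h, 37 C compound exposure with 20 nM CPT in Tdp1-knockout DT40 cells stably expressing hTDP1, seeded 400/well; qHTS titration format.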
TDP1 block: qHTS Assay for Inhibitors of Tyrosyl-DNA Phosphodiesterase (TDP1); recombinant TDP1, AlphaScreen DNA substrate cleavage; AID 485290, 2010; Potency, µM (titrated, usually from 130 µM), for inactives: at the top dose activity change, negative = inhibition, usual class: inhibitors; 0.28% of 350,000 active; also: potency is read from the fitted curve at half-maximal effect; % is scaled to controls: 0 for no effect and ±100 for the full control effect; nearly all actives have a fitted effect of over 40% in size
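Here, a 5' biotin and 3' phosphotyrosine-FITC DNA oligonucleotide reports Tdp1 activity: intact substrate bridges AlphaScreen beads, while cleavage leaves a 3' phosphate and drops signal. All incubations at room temperature.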
TDP1 cell noCPT: qHTS for Inhibitors of human tyrosyl-DNA phosphodiesterase 1 (TDP1): qHTS in cells in absence of CPT; DT40 Tdp1-/- hTDP1 cells, no CPT, ATP luminescence, 48 h; Potency, µM (top dose mostly 46.2 µM), inactives show top-dose activity change, negative = growth inhibition, hits mostly inhibitors; 15% of 420,000 active; also: potency is read from the fitted curve at half-maximal effect; % is scaled to controls: 0 for no effect and ±100 for the full control effect; nearly all actives have a fitted effect of over 55% in size
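A cellular qHTS used chicken DT40 cells lacking endogenous Tdp1 but carrying stably transfected human TDP1. Compounds were applied without camptothecin, and cell growth kinetics were judged by ATP-dependent luminescence after ≥48 hr.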
uPA surface inh: qHTS for Inhibitors of Cell Surface uPA Generation; Potency, µM (highest dose often 38.3 µM), for inactives: at the highest dose activity change, negative = inhibition, usual class: inhibitors; 0.31% of 330,000 active; AID 540303, 2011; cell surface uPA generation assay, qHTS; active = well fitted inhibition curve with a large enough effect; inconclusive = small, poorly fitted or top-dose-only effect; inactive = no such curve, though single readings can be large or run the other way; tested in mouse RAW 264.7 cells; also: potency is read from the fitted curve at half-maximal effect; % is scaled to controls: 0 for no effect and ±100 for the full control effect; nearly all actives have a fitted effect of over 55% in size
* = called active by the depositor; ? = inconclusive; . = no result given; [ ] = another dose, or the depositor's remark. Unless noted, calls follow the shape of the dose curve; as a rule, active = well fitted curve in the direction sought with a large enough effect; inconclusive = small, poorly fitted or top-dose-only effect, or another doubt; inactive = no such curve, though single readings can be large; an effect the other way counts as inactive or inconclusive.

SMILES	miR-21 act	DT40 TDP1 CPT	TDP1 block	TDP1 cell noCPT	uPA surface inh
O=C(OCc1cn([C@@H]2CN(Cc3cccs3)[C@@H](c3ccccc3)C[C@H]2O)nn1)c1ccccc1	.	13%	.	-2%	.
O=C(NCCc1ccccc1C(F)(F)F)C1CCC(=O)N(C2CC2)C1 (centres undefined)	-1%	-5%	5%	-13%	9%
NS(=O)(=O)c1ccc(N2N=C(c3ccccc3)CC2c2ccccc2)cc1 (centres undefined)	10%	?	-3%	?	0%
Cc1cnc(SCc2ccccn2)nc1C1CCCN(C(=O)c2ccc3c(c2)OCO3)C1 (centres undefined)	.	21µM*	.	?	.
O=C(O)C1CC(=O)N(C2CCCCCC2)C1 (centres undefined)	-3%	-16%	5%	-1%	-2%
Cc1ccc(NS(=O)(=O)c2ccc(C(=O)NC3CCN(Cc4ccccc4)CC3)cc2)cc1	.	15µM*	0%	15µM*	?
CS(=O)(=O)c1ccc(C(=O)Nc2ccc(N3CCOCC3)cc2)c(Cl)c1	1%	4%	-6%	?	-7%
COc1ccc(CCNC(=O)c2cn(C)c3ccc(S(=O)(=O)N(C)C)cc3c2=O)cc1OC	-1%	-5%	7%	?	.
COc1ccc(C(=O)NCc2ccc3c(c2)CCN3C(C)=O)c(OC)c1	-8%	-17%	-2%	-15%	.
COc1ccccc1/C=C/C(=O)Nc1ccc2c(c1)CCC2	-59%	-27%	-3%	12µM*	2%
COCC1CCN(C(=O)c2ccc3nc(Cc4cccc(Cl)c4)oc3c2)CC1	.	21µM*	.	18µM*	.
Cc1ccc(NC2=C(N3CCCCC3)C(=O)c3ccccc3C2=O)cc1	18%	2.6µM*	-1%	2.3µM*	-2%
COC(=O)C1=C(C)N(Cc2ccccc2)C(=O)N[C@H]1c1cccc(F)c1	.	-18%	2%[21 µM]	-27%	3%
O=S1(=O)NC(=NCc2ccco2)c2ccccc21	-4%	-12%	0%	-13%	5%
COc1ccc(NC(=O)Nc2ccc(F)cc2F)cc1	-42%	9.2µM*	3%	5.8µM*	-4%
COc1cc(/C=C2\C(=O)ON=C2c2ccccc2)cc(Cl)c1O	2%	16µM*	3%	18µM*	5%
CCOc1cc(C(=O)NCc2ccc3c(c2)CCN3C(=O)c2ccc(F)cc2)cc(OCC)c1OCC	27%	?	1%	26µM*	.
CC(=O)OC1[C@H](Oc2c(O)c(C)c3c4c2[C@@H](C)CC[C@@H]4[C@@H](C)C[C@@H]3C=C(C)C)OC[C@@H](O)[C@@H]1O (some centres undefined)	.	5%	5%	-31%	15%
C=Cc1ccc(CSc2nc(-c3ccccc3C)nc3c2Cc2c(CO)cnc(C)c2O3)cc1	-4%	?	5%	21µM*	.
CCc1ccc(NC(=O)CSc2nnc(CNC(=O)c3c(F)cccc3Cl)o2)cc1	2%	8%	2%	-15%	-2%
Cc1cc(-c2nc(C)c(C(=O)NNC(=O)NC(C)C)s2)no1	9%	8%	5%	-1%	-1%
Cc1ccc(NC(=O)CCC(=O)N/N=C/c2ccccc2O)cc1	13%	10µM*	.	15µM*	?
CCOC(=O)c1ccc(S(=O)(=O)Nc2cc(S(=O)(=O)Nc3ccc(OC)cc3)ccc2O)cc1	.	-3%	5%	-3%	-22%
O=[N+]([O-])c1cccc2c(Br)[nH]nc12	.	32µM*	10%[56.1 µM]	?	.
CC(=O)c1ccc(N2CCN(S(=O)(=O)c3csc(C(N)=O)c3)CC2)cc1	0%	-2%	2%	6%	-1%

High-throughput results (PubChem)
